KB-3-1 tox: qHTS assay for MDR1-selective chemotherapeutics: Primary screen using the parental adenocarcinoma cell KB-3-1; KB-3-1 viability, CellTiter-Glo ATP luminescence, 72 h; Potency, µM (top dose mostly 46.1 µM), hits mostly cytotoxic; hit rate 1.4% among 400,000; further: nearly all actives have a fitted effect of over 60% in size
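Luminescent ATP read-out (CellTiter-Glo) measures survival of drug-naive KB-3-1 cells after 72 h compound exposure at 37 °C. Titration series was screened from lowest to highest concentration, with DMSO vehicle plates as background controls.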
DRD3 agonist: qHTS of D3 Dopamine Receptor Agonist: qHTS | D(3) dopamine receptor (Homo sapiens), P35462 | D3R DiscoveRx beta-arrestin cells, luminescence, 90 min | max activation, % | hit rate 0.58% among 410,000; in the data active means max activation above about 30%
Target sequence (P35462 whole entry, looked up): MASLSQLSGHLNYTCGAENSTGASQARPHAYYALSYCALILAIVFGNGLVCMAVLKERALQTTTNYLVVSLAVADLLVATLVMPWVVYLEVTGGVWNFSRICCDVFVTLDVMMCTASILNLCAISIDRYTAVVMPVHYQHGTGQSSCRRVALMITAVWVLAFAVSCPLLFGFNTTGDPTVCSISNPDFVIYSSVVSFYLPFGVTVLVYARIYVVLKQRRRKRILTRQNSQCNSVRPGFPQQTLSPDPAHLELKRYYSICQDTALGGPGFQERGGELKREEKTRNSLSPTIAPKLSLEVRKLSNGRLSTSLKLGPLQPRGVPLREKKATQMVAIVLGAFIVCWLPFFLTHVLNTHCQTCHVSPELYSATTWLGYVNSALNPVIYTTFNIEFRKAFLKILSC
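Agonist-mode cell screen: cells plated at 1500/well and incubated overnight at 37 °C, then exposed to library compounds for 90 min at 37 °C. Detection reagent was added for 30–60 min at room temperature, and luminescence was read.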
SW480 rereplic: A quantitative high throughput screen for small molecules that induce DNA re-replication in SW480 colon adenocarcinoma cells; Potency, µM (series often up to 46.1 µM), actives largely listed as activators; hit rate 1.8% among 340,000; SW480 DNA re-replication, Hoechst DNA content imaging, 48 h; AID 624297, 2012; further: nearly all actives have a fitted effect of over 55% in size
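Hoechst fluorescence of nuclei (405 nm excitation, 500-530 nm emission) measured by plate-scanning imager after 48 hr compound exposure at 37 C; re-replication scored as increased number of nuclei with elevated intensity.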
DRD3 antagonist: qHTS of D3 Dopamine Receptor Antagonist: qHTS. D(3) dopamine receptor (Homo sapiens), P35462. D3R cells, DiscoveRx beta-arrestin luminescence, antagonist mode; stronger effect = lower value. max response, negative = inhibition, %. hit rate 2.5% among 360,000. AID 652054, 2013; in the data active means max response below about -50%; inconclusive means no clear call, values can overlap the other calls
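Cells expressing the human receptor were seeded at 1500 cells/well, incubated overnight at 37 degrees C in 5% CO2, then exposed to library compounds with dopamine controls for 90 minutes at 37 degrees C before luminescent detection.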
KB-V1 MDR tox: qHTS assay for MDR1-selective chemotherapeutics: Primary screen using the drug-selected MDR subline cells KB-V1; KB-V1 MDR cells viability, CellTiter-Glo, 72 h; Potency, µM (doses to about 46.1 µM), actives largely listed as cytotoxic; hit rate 3.4% among 400,000; AID 1347076, 2019; further: nearly all actives have a fitted effect of over 60% in size
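Drug-selected KB-V1 cells, grown in DMEM lacking phenol red with 10% FBS, receive compound titrations; after three days at 37 degrees C, surviving cell ATP is quantified by CellTiter-Glo luminescence and responses normalized and curve-fitted.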
MCF10A rereplic: A quantitative high throughput screen for small molecules that induce DNA re-replication in MCF 10a normal breast cells; Potency, µM (top dose mostly 46.1 µM), actives largely listed as activators; hit rate 2.9% among 350,000; MCF 10A DNA re-replication, Hoechst nuclear intensity, 48 h; AID 624296, 2012; further: nearly all actives have a fitted effect of over 50% in size
Hits are given with their value; – = inactive; ? = inconclusive; · = not tested or not shown; [ ] = remark or other dose. Sampled rows, rich in hits. Any-hit rate of the full collection: about 8.9%. Unless noted, the call rests on the fitted dose curve; in most records, active means well fitted curve in the direction sought with a large enough effect; inconclusive means small, poorly fitted or top-dose-only effect, or another doubt; inactive means no such curve, though single readings can be large; an effect the other way counts as inactive or inconclusive.

SMILES | KB-3-1 tox | DRD3 agonist | SW480 rereplic | DRD3 antagonist | KB-V1 MDR tox | MCF10A rereplic
CCC(=O)Nc1c(C)nn(-c2ccc(C)c(C)c2)c1C | – | – | – | – | – | –
Cc1nc(-c2ccccc2)cc(-c2ccccc2)n1 | – | – | – | – | – | –
Cc1ccc(CN2CCN(C/C=C/c3ccc(F)cc3)CC2CCO)o1 (stereo unspecified) | – | – | – | -93 | – | –
Clc1ccc(Cn2nc(-c3ccccc3)nc2-c2ccccc2)cc1 | – | – | – | – | – | ?
COc1ccc(-c2nn(CC(=O)NCCc3ccccc3)c(=S)n2C)cc1 | ? | – | – | – | 16.4µM | –
Cc1cc(=O)oc2cc(OCC(=O)N/N=C/c3ccccc3O)ccc12 | ? | – | – | – | – | –
COc1cccc(N2CCN(Cc3ccco3)CC2)c1 | – | – | – | – | – | –
CCc1cc(=O)oc2cc(OC(C)=O)cc(OC(C)=O)c12 | – | – | –[9.22 µM] | -58 | – | –
CCOc1cc(C(=O)Nc2cccc3ncccc23)cc(OCC)c1OCC | – | 35.4 | – | – | – | –
COC(=O)c1c(NC(=O)c2ccco2)sc2c1CCC2 | – | – | – | – | – | ?
Cc1ccc(C)c(NC(=O)C2CCCN(S(=O)(=O)c3c(C)noc3/C=C/N(C)C)C2)c1 (stereo unspecified) | – | – | – | – | – | 18µM
CC1(O)CC(c2ccc(Cl)cc2)=NN1C(=O)c1ccc(Cl)cc1 (stereo unspecified) | – | – | ? | – | ? | 12µM
O=C(CN1C(=O)CSc2ccccc21)Nc1ccc2c(c1)OCCO2 | – | – | – | – | ? | –
CC(c1ccco1)N(C(=O)C12CC3CC(CC(C)(C3)C1)C2)c1ccccn1 (stereo unspecified) | – | – | – | -57.6 | – | –
O=c1[nH]cnc2n[nH]nc12 | 1.5µM | · | · | · | ? | ·
Cc1oc(-c2ccc(C(=O)N(C)Cc3ccccc3)cc2)nc1CN1CCc2ccccc21 | 14.6µM | – | · | · | 13µM | ·
Cc1ccc(N2CCn3c2nc2c3c(=O)n(CCCc3ccccc3)c(=O)n2C)cc1 | · | – | · | · | · | ·
COc1ccc(Br)cc1CSC(=N)N | – | – | – | – | – | –
Cc1ccc(C)c(Cn2c(=O)n(Cc3ccc4c(c3)OCO4)c(=O)c3oc4ccccc4c32)c1 | · | – | · | · | · | ·
CS(=O)(=O)c1ccc(Sc2nc3ccccc3s2)c([N+](=O)[O-])c1 | – | – | 7.3µM | – | ? | ?
CCOC(=O)c1ccc(N2CCN(c3cc(C)ccc3C)CC2)c(NC(=O)Nc2ccc(Cl)cc2)c1 | · | – | · | · | · | ·
COc1ccc(CCNC(=O)C(=O)NCC(c2cccs2)S(=O)(=O)c2ccc(C)cc2)cc1 (stereo unspecified) | – | – | · | · | – | ·
COc1ccc(-c2cc(C(=O)O)[nH]n2)cc1OC | 23.1µM | – | – | – | – | –
Cn1c2ccccc2c2ncn(Cc3ccco3)c(=O)c21 | – | – | – | – | ? | –
CCOC(=O)c1sc(NC(=O)CSc2ncn(-c3ccccc3)n2)nc1C | – | – | – | – | – | –
SMILES | KB-3-1 tox | DRD3 agonist | SW480 rereplic | DRD3 antagonist | KB-V1 MDR tox | MCF10A rereplic
OC(CCN1CC2CCC(CC2)C1)(Cc1ccccc1)c1ccco1 (stereo unspecified) | – | – | – | – | – | –
CCCCCCc1cc2cc(-c3cn4c(n3)sc3cc(OC)ccc34)c(=O)oc2cc1O | · | – | · | · | · | ·
Cc1cc(C(=O)CSc2nnc(-c3ccc(F)cc3)o2)c(C)n1CC1COc2ccccc2O1 (stereo unspecified) | – | – | – | – | – | 16.4µM
Cc1cc(C)c(S(=O)(=O)n2ccc3ccccc32)c(C)c1 | 23.1µM | – | – | – | ? | ?
O=C(Nc1cccc(NC(=O)c2ccco2)c1)c1cccc(Br)c1 | – | – | – | – | ? | –
O=C(N=Nc1c(O)n(Cc2ccccc2)c2ccccc12)c1ccc(O)cc1 | ? | – | – | – | 14.6µM | –
CC(C)c1ccc(-c2noc(SCC(=O)N3CCCCC3)n2)cc1 | – | – | · | · | – | ·
CS(=O)(=O)N(CC(=O)Nc1ccc(Br)cc1)c1ccccc1Br | – | – | · | · | ? | ·
CCc1ccc(C(=O)/C=C2\Sc3ccccc3NC2=O)cc1 | – | – | – | -147 | – | –
c1cc2c(cc1C1CCCCC1)c1c3n2CCCNC3CCC1 (stereo unspecified) | 18.4µM | – | –[9.22 µM] | – | ? | ?
Cc1cccn2c(=O)c3cc(C(=O)NC4CCCC4)c(=N)n(Cc4ccc(F)cc4)c3nc12 | – | – | 4.6µM | – | – | 2.3µM
O=C(CS(=O)(=O)c1ccccc1)c1ccc2c(c1)OCCO2 | – | – | – | – | – | –
O=C(CSc1ccc2c(c1)OCCO2)Nc1ccc(Br)cc1 | – | – | – | -63 | – | –
COCCn1c(SCC(=O)N2CCOCC2)nnc1-c1ccncc1 | – | – | – | – | – | –
S=c1nc[nH]c2n[nH]nc12 | – | · | · | · | – | ·
CC(c1ccco1)N(C(=O)c1ccc(F)cc1)c1ccccn1 (stereo unspecified) | – | – | – | – | – | –
CCc1ccc(CNC(=O)Cc2ccc(NC(=O)C3=C(C)OCCS3)cc2)cc1 | 1.16µM | – | ? | – | 1.16µM | ?
CCc1ccc(C(=O)c2cn(CC(=O)Nc3ccc4c(c3)OCO4)c3ccc(F)cc3c2=O)cc1 | ? | – | · | · | – | ·
CN1C(=S)SC(C)(C)C1N(O)C(=O)Nc1ccc(Cl)cc1 (stereo unspecified) | – | – | – | – | – | –
c1ccc(Oc2nc(-c3ccccn3)nc3ccccc23)cc1 | ? | – | 21µM | – | – | ?
CCCn1c(SCC(O)c2ccccc2)nc2ccccc21 (stereo unspecified) | · | – | · | · | · | ·
CCOc1ccccc1NC(=O)Cn1c(=O)oc2ccccc21 | – | – | – | – | – | –
Cc1ccccc1OCCC(=O)Nc1ccc(S(=O)(=O)N2CCCC2)cc1 | – | – | · | -86.6 | – | ·
Cn1c(=O)oc2cc(S(=O)(=O)Nc3cccc([N+](=O)[O-])c3)ccc21 | – | – | – | -87.9 | ? | –
COc1c2c(c(OC)c3ccccc13)[C@@]1(OC2)O[C@H](CCO)C[C@H](O)[C@H]1O | – | – | · | – | – | ·
CC(=O)Oc1c(-c2ccco2)oc2ccccc2c1=O | – | – | 16µM | ? | ? | ?
O=C(CN1CCC(C(O)(c2ccccc2)c2ccccc2)CC1)Nc1cc(Cl)ccc1Cl | – | – | ? | – | 18µM | –
O=C(N/N=C\c1ccc([N+](=O)[O-])s1)c1cncc(Br)c1 | 5.8µM | – | 5.8µM | ? | – | 7.31µM
